Assay outcomes deposited in PubChem BioAssay by National Center for Advancing Translational Sciences (NCATS).
The list is not random: actives were taken first. Their share in the collection is about 3.9%.
Bst PK mod: alters activity of Bacillus stearothermophilus pyruvate kinase | Potency, µM | purified pyruvate kinase, luminescence ATP production; ribose 5-phosphate activator present at AC10 | 51,000 tested, 1.2% active; in the data active means potency below about 11 µM; inconclusive means mostly about 12 µM to 25 µM;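 the screen sought inhibitors and activators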;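 further: scaled between full activation by ribose 5 phosphate and full inhibition by luteolin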
FLuc inh: firefly luciferase inhibition. P08659. AID 411. purified firefly luciferase, luminescence, 8 min. Potency, µM (titrated, usually from 57.1 µM), inactives show top-dose activity change, negative = inhibition, actives largely listed as inhibitors. 72,000 tested, 2.2% active; further: on the % scale 0 is the no-effect control and ±100 the full control effect; nearly all actives have a fitted effect of over 40% in size
Target sequence (P08659 whole entry, looked up): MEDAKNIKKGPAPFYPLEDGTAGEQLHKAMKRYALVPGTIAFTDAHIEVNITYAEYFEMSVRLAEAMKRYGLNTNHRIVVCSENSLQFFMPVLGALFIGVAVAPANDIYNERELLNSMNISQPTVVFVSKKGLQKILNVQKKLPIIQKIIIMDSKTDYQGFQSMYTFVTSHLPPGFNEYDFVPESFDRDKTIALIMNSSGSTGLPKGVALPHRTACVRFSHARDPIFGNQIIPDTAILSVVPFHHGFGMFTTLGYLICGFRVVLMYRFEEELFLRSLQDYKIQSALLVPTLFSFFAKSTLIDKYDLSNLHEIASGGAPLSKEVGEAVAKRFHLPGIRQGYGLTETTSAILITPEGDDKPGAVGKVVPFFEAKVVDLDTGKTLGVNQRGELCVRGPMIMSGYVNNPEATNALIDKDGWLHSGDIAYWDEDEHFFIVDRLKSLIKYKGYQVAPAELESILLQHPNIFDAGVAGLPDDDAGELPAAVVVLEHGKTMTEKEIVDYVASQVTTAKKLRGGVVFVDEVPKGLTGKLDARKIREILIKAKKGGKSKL
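Inhibition of light generation by firefly luciferase from ATP and luciferin was profiled with concentration-response curves per sample, ATP held at 10 uM within the enzyme's linear range. Plates were read by luminescence after an 8-minute ambient incubation.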
ERK AVP block: vasopressin-driven ERK pathway inhibition. HEK293-V1b, vasopressin-stimulated pERK AlphaScreen. Potency, µM (titrated, usually from 57.5 µM), for the others: top-dose activity, negative = inhibition, actives largely listed as inhibitors. 72,000 tested, 0.99% active. AID 995; further: on the % scale 0 is the no-effect control and ±100 the full control effect; nearly all actives have a fitted effect of over 55% in size
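HEK293 cells stably expressing V1b receptor, seeded overnight in 1% FBS, were treated with compounds for 30 min at 37C, then stimulated 5 min with 25 nM vasopressin; phospho-ERK read by AlphaScreen SureFire after lysis.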
GBA mod: human lysosomal glucosylceramidase modulation | Potency, µM | 48,000 tested, 1.1% active | purified enzyme, resorufin glucoside fluorescence (screen aimed at inhibitors), 20 min | P04062; in the data active means potency below about 15 µM; inconclusive means mostly about 16 µM to 33 µM;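 further: the screen sought inhibitors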
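Compounds titrated against 0.2 nM normal enzyme, 30 uM resorufin beta-D-glucopyranoside substrate, citrate/phosphate buffer with taurocholate and tween-20, pH 5.9. Reaction ran 20 min at room temperature; fluorescence (Ex 548/Em 600) gave AC50.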
Numbers without * were called inactive; ! = repeats disagree; [ ] = another dose, or the depositor's remark. Unless noted, the call rests on the fitted dose curve; in most records, active means well fitted curve in the direction sought with a large enough effect; inconclusive means small, poorly fitted or top-dose-only effect, or another doubt; inactive means no such curve, though single readings can be large; an effect the other way counts as inactive or inconclusive. Potency means the concentration at half of the fitted maximal effect.

Results for COC(=O)c1c(C)ccc2c(O)c3c(cc12)C(=O)c1c2c(cc(O)c1C3=O)[C@@]1(C)O[C@@](C)(O2)[C@@H](O)[C@H](N(C)C)[C@H]1O ?
FLuc inh: -2%[11.4 µM]; ERK AVP block: 14%[11.5 µM]

How did CC(=O)Oc1c2c(c(CC=C(C)C)c3c1C(=O)C1=CC4CC5C(C)(C)OC(C/C=C(\C)C(=O)O)(C4=O)[C@]15O3)OC(C)(CCC=C(C)C)C=C2 (some centres not stated) do in these assays?
ERK AVP block: 6.3µM*

Results for COc1ccc(P2(=O)Nc3ccccc3N2)cc1 ?
FLuc inh: 6.3µM*; ERK AVP block: inconclusive; GBA mod: >77

How did Nc1nc(N)c2nc(CNc3ccc(C(=O)N[C@H](CCC(=O)O)C(=O)O)cc3)cnc2n1 do in these assays?
FLuc inh: 0%; ERK AVP block: 9%

How did Cc1ccc(S(=O)(=O)N(C)CCCC(=O)N2CCN(c3ccccn3)CC2)cc1 do in these assays?
Bst PK mod: >57; FLuc inh: 3%; ERK AVP block: 25µM*; GBA mod: >77

What do the screens show for `C=CC(=O)OCCO`?
ERK AVP block: 20%

Results for CC(=O)c1c(C)nc2ccccc2c1N ?
Bst PK mod: 2.5*; FLuc inh: 3.2µM*; ERK AVP block: -22%; GBA mod: >77

What do the screens show for `Cc1ccc2c(c1)C1CN(C)CCC1N2C(=O)c1ccc(Br)o1` (configuration not stated)?
Bst PK mod: >57; FLuc inh: -3%; ERK AVP block: -3%; GBA mod: >77

What do the screens show for `Cc1ccc2c(c1)C1CN(C)CCC1N2S(=O)(=O)c1ccccc1` (configuration not stated)?
Bst PK mod: >57; FLuc inh: 1%; ERK AVP block: -2%; GBA mod: 10*

How did CC(=O)O/C(=C1/C[C@H]2[C@@H]3CC=C4C[C@@H](OC(C)=O)CC[C@]4(C)[C@@H]3CC[C@]2(C)C1=O)C(F)(F)F do in these assays?
FLuc inh: 6%[11.4 µM]; ERK AVP block: -3%[11.5 µM]

Results for CC[C@H]1[C@@H]2C[C@@H]3[C@@H]4N(C)c5ccccc5[C@@]45C[C@@H]([C@H]2[C@@H]5O)N3[C@@H]1O ?
FLuc inh: 2%[11.4 µM]
